Measured values from the supplement of paper PMC6555819.

How the values were obtained:
Assay in all cases: PBM binding z-score (relative to random genomic background probes); higher = stronger binding; sequences stand for … in GC…GCGATTGACAGCGTAGAATGAAGG
[1] = tested on: PPARg:RXRa DBDmut IVT, anti-RXR (DBD mutation: RXRa K156A/R161A, NR concentration 270 nM, RXRa partner concentration 90 nM)
Outline: (§1)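 Binding z-scores take random background probes as their reference. They come from custom Agilent 4×180K protein-binding microarrays incubated 1 h with ligand-free nuclear receptor dimers, with antibodies against each partner (one per run) detecting binding. Scanned fluorescence was regression-normalized.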

[2] = tested on: PPARg:RXRa IVT, anti-PPARg (NR concentration 270 nM, RXRa partner concentration 90 nM)
Outline: as §1

[3] = tested on: PPARg DBDmut:RXRa IVT, anti-PPARg (DBD mutation: PPARg1 K132A/R137A, NR concentration 270 nM, RXRa partner concentration 90 nM)
Outline: as §1

[4] = tested on: PPARg DBDmut IVT, anti-PPARg (DBD mutation: PPARg1 K132A/R137A, NR concentration 270 nM)
Outline: as §1

[5] = tested on: PPARg homodimer (NR concentration 180 nM)
Outline: as §1

[6] = tested on: PXR:RXRa (NR concentration 270 nM, RXRa partner concentration 90 nM)
Outline: as §1

[7] = tested on: PXR homodimer (NR concentration 270 nM)
Outline: as §1

[8] = tested on: RARa:RXR (NR concentration 270 nM, RXRa partner concentration 90 nM)
Outline: as §1

[9] = tested on: RARa homodimer (NR concentration 270 nM)
Outline: as §1

[10] = tested on: RARb:RXRa (NR concentration 270 nM, RXRa partner concentration 90 nM)
Outline: as §1

| Sequence | PBM binding z-score [1] | PBM binding z-score [2] | PBM binding z-score [3] | PBM binding z-score [4] | PBM binding z-score [5] | PBM binding z-score [6] | PBM binding z-score [7] | PBM binding z-score [8] | PBM binding z-score [9] | PBM binding z-score [10] |
| --- | --- | --- | --- | --- | --- | --- | --- | --- | --- | --- |
| CCTAGCAGGCCAATCTGGGCCACTCAAGGCTTGA | 2.99 | 2.85 | -0.703 | -1.73 | -0.99 | -1.04 | -1.05 | -1.11 | -0.723 | 0.0812 |
| ACCAGTTGGTCAGCTGAGGTCACACACAATTCGG | 1.19 | 2.26 | 0.45 | -0.406 | 2.59 | 5.42 | 2.07 | 4.41 | 0.742 | 3.71 |
| CCTCGGAGGACAACAGGAGGTCGGAGCTGCCAGA | -0.0819 | -0.232 | -0.343 | -1.52 | -0.189 | 0.00803 | -0.239 | 0.109 | 0.111 | 1.55 |
| CAAACTAGGTCACGGTCAAAGTCGGTTTGTGCCA | 8.53 | 9.26 | 4.37 | 3.83 | 2.22 | 2.72 | -0.218 | 3.68 | 0.991 | 4.81 |
| GATACTGGGTCAAGGCCAGAGTACGCGTATTGAT | 6.7 | 7.44 | 0.217 | 1.07 | 1.49 | 1.23 | -0.00412 | 1.72 | 0.506 | 3.48 |
| GCTAGCAGGCCATTTGGATCACTCAATGACGGGC | 0.765 | 0.13 | -0.26 | -0.878 | -0.828 | -0.802 | -0.249 | -0.562 | -0.338 | 0.151 |
| ATCTCTAGCTAAAAGTTCAGTGAATCCCGAGGAT | -0.639 | -0.151 | 0.697 | 1.23 | 0.702 | 1.3 | 1.49 | 0.379 | 0.986 | 2.17 |
| TCTAGTTGGTCACGGAGGCCACACACGACGGGTA | 2.18 | 2.47 | 0.779 | 0.634 | 0.778 | 0.694 | 0.425 | 0.748 | 0.249 | 2.16 |
| GTTAGTTGGTCAGTAAAAGGTCACACACCGGTCG | 2.02 | 3.66 | 1.57 | 0.79 | 5.74 | 5.26 | 1.74 | 6.27 | 3.99 | 4.39 |
| GCGACTGGGGCAAAGCAGGTTACAATAAGGTTGG | 4.73 | 3.71 | -0.466 | -0.774 | 0.387 | 0.661 | -0.376 | 0.904 | -0.625 | 1.06 |
| TTACCAAGGTGAAAGGTCGTGGATGCACGCCTTG | 3.06 | 5.11 | 0.851 | -0.117 | 2.21 | 4.12 | 0.543 | 6.44 | 0.268 | 3.33 |
| ACTAGCACGCCAAGGGTCACTCAAGATTAGTCCG | 0.189 | 1.26 | -0.247 | -0.0799 | 2.55 | 3.56 | 0.0958 | 4.5 | 1.53 | 3.58 |
| TGTCAAAGTTCAAAGGTAACGCAAGTATCCACAC | 0.302 | 4.95 | 0.987 | 0.888 | 3.82 | 6.07 | 4.47 | 7.09 | 1.84 | 5.19 |
| CCGACTGGGGCAAAGGCTACCATACTCAGTACGA | 2.79 | 3.71 | -0.0188 | -0.284 | 0.531 | -0.487 | -0.267 | -0.203 | -0.204 | 0.812 |
| CGTACAAGGTCAAGGTCAGTGAAAGAGACTCGAA | 4.64 | 5.48 | 1.83 | 0.837 | 4.4 | 5.27 | 1.65 | 5.96 | 2.4 | 5.65 |
| CCTAGCAGGCCAATCTGGGTCACTCGAGGCTTGA | 4.16 | 4.75 | -0.336 | 0.34 | 1.39 | 1.1 | -0.592 | 1.85 | -0.324 | 1.56 |
| AGTCAAAGATCAGGACGAGGTAACGTAAAGCACG | -0.64 | 0.122 | 0.0525 | 0.169 | -0.153 | -0.236 | -0.419 | 0.336 | 0.445 | 0.247 |
| TCATATTGGTAATACAGGTGAAAGTCGGCATCTA | 2.7 | 1.89 | 0.751 | 1.85 | 1.69 | 0.947 | 0.763 | 1.09 | 1.43 | 0.496 |
| CAAACTAGGTCAAAGGTCACAGTCGAGCCAACCA | 8.58 | 9.39 | 3.19 | 2.73 | 4.25 | 6.88 | 1.29 | 8.53 | 1.9 | 5.89 |
| ACATACGGGTCAACGAGGTTATAGCACGCGTATA | 3.32 | 4.26 | 2.04 | 0.961 | 2.67 | 5.01 | 2.89 | 5.03 | 1.03 | 3.99 |
| ATCTCTAGGCAAGACTCAGTTCAGTGAAGAACGC | 0.117 | -0.103 | 0.0484 | -0.188 | 0.522 | 0.202 | 0.453 | -0.255 | -0.0609 | -0.159 |
| GCAGACAGGTGAAACGCAGTTAACTCAGGGTGGC | 0.917 | 0.29 | -1.71 | -0.986 | -0.869 | -0.255 | -0.841 | 0.164 | -0.965 | 0.589 |
| TCTCGGAGGACACGCAGGTCAGAGCTTTCCAGAG | 1 | 0.776 | -0.915 | -1.54 | 0.365 | 1.1 | 0.213 | 1.15 | -0.493 | 2.67 |
| CCTACTGGGCCATGAGGTCATTGATATCAACGTT | 4.24 | 5.54 | 0.512 | -0.0861 | 2.41 | 4.71 | 3.85 | 4.49 | 0.257 | 2.91 |
